Source: ChEMBL document CHEMBL1157539, “Thousands of chemical starting points for antimalarial lead identification” (Nature, 2010)

system: HepG2; assay: GSK_TCMDC: Percent inhibition of human HepG2 cell line. Test compounds present at 10uM.; format: functional

Compared with CC1(C)NC(N)=NC(=N)N1OCc1cc(Cl)c(Cl)cc1CON1C(=N)N=C(N)NC1(C)C, Br.CCC(CCON1C(N)=NC(N)=NC1(C)C)c1ccc(Cl)c(Cl)c1 (stereo not given) is higher in Inhibition: 36% for the first, 68% for the second.

Compared with CCn1c(Sc2ccc([N+](=O)[O-])c(C#N)c2)nnc1-c1ccc(Cl)cc1, O=C(Nc1ccc(-c2csc3nccn23)cc1)c1ccc(Cl)cc1 is higher in Inhibition: 2% for the first, 54% for the second.

Compared with O=C(NCC1CCN(Cc2cccc(C(F)(F)F)c2)C1)c1cc(-c2cccc(C(F)(F)F)c2)cs1.O=C(O)C(F)(F)F (stereo not given), CC(C)(C)c1ccc(CN2CCCCC(NC(=O)c3cc(-c4ccccc4F)cs3)C2)cc1.O=C(O)C(F)(F)F (stereo not given) is lower in Inhibition: 35% for the first, 6% for the second.

Going from CC(C)NCc1ccc(-c2cccc(-c3nc4cc(F)ccc4[nH]3)c2)cc1.O=C(O)C(F)(F)F to Cc1cccc2nc(-c3cccc(-c4ccc(CNCCc5ccncc5)cc4)c3)[nH]c12.O=C(O)C(F)(F)F, the Inhibition rises from 14% to 40%.

Going from Cn1cncc1C(=O)Nc1cccc(-c2ccc(-c3nc4cc(F)ccc4[nH]3)cc2)c1 to Cn1cnc(CCNC(=O)c2ccc(-c3cccc(-c4nc5ccccc5[nH]4)c3)cc2)c1, the Inhibition rises from 0% to 1%.

Going from COc1cc2nc(NCc3nc4ccccc4[nH]3)nc(N)c2cc1OC.Cl to COc1ccccc1CCNc1ncnc2c1[nH]c1ccc(F)cc12, the Inhibition rises from 3% to 49%.

Compared with CCC(Nc1noc(-c2c(-c3ccccc3)noc2C)n1)c1ccccc1 (stereo not given), CCC(C)c1ccc(-n2c(Nc3ccccc3)nc3cc(S(N)(=O)=O)ccc32)cc1 (stereo not given) is lower in Inhibition: 4% for the first, 0% for the second.

Compared with O=C(Nc1ccc(-c2ccccc2)s1)N[C@H]1CCN(Cc2ccc(OCCCN3CCCCC3)cc2)C1, O=S(=O)(Nc1ccc(CCN2CCC(N3CCCCC3)CC2)cc1)c1cccc2cccnc12 is higher in Inhibition: 5% for the first, 14% for the second.

Compared with COc1cccc(NC(=O)Nc2cc(-c3ccc4[nH]ncc4c3)cc3c2CNC3=O)c1, COc1ccc(-c2onc(C(F)(F)F)c2-c2ccc(Br)cc2)c(O)c1 is higher in Inhibition: 3% for the first, 7% for the second.

First: O=C(O)C(F)(F)F.c1ccc(CCNCc2ccc(-c3cccc(CNc4ccc5ncccc5c4)c3)cc2)cc1
Second: Nc1cccc(CNCc2ccc(-c3ccc(-c4nc5cc(C(F)(F)F)ccc5[nH]4)s3)cc2)c1.O=C(O)C(F)(F)F
The Inhibition of the first is higher: 30% for the first, 28% for the second.

Compared with CCc1c[nH]c2c(N(c3ccccc3)S(C)(=O)=O)cc(C(=O)N[C@@H](Cc3ccccc3)[C@H](O)CNC(C)(C)CCCC(C)C)cc12.O=CO, CCC(C)NC(=O)CN1CN(c2ccccc2)C2(CCN(C(=O)c3ccc4ccccc4c3)CC2)C1=O (stereo not given) is lower in Inhibition: 99% for the first, 0% for the second.

First: Cl.N=C(N)NN=C1C=Cc2cccc3cccc1c23
Second: CCC(O)c1ccc(Br)cc1NC(=O)c1cccc(Cl)c1 (stereo not given)
The Inhibition of the first is higher: 9% for the first, 0% for the second.

Going from Cc1nc2ccccc2c(O)c1[N+](=O)[O-] to CCCCNc1cc(NCCCC)c2c(n1)[nH]c1ccccc12, the Inhibition rises from 5% to 13%.

Compared with CN(c1ncc(-c2cccc(CNCc3ccccc3O)c2)cn1)C1CCCCC1, CCCc1ccccc1OCC(O)CN(C1CCCC1)C1CCCC1.Cl (stereo not given) is higher in Inhibition: 12% for the first, 49% for the second.

First: CCCCC(=O)Nc1nonc1-c1ccc(OCC)c(OCC)c1
Second: CCOc1cc2ncnc(Nc3ccc(OCc4c(F)cccc4F)c(OC)c3)c2cc1OCC.Cl
The Inhibition of the first is higher: 9% for the first, 7% for the second.

First: CCCN(CCC)CCCNc1ccc(C(=O)Nc2ccc(C(C)C)cc2)cc1[N+](=O)[O-]
Second: COc1ccc(C(=O)NC(Nc2ccc([N+](=O)[O-])cc2)C(Cl)(Cl)Cl)cc1 (stereo not given)
The Inhibition of the first is higher: 17% for the first, 15% for the second.

Compared with O=C(NC1c2ccccc2Oc2ccccc21)c1ccccc1O, CC(Oc1ccc(C(=O)c2ccc(F)cc2)cc1)C(=O)N1CCc2ccccc21 (stereo not given) is higher in Inhibition: 0% for the first, 9% for the second.

First: CCOC(=O)c1c(CN(CC)CC)n(-c2ccccc2)c2cc(Br)c(O)cc12
Second: Cc1c(C)c2c(c(C)c1O)CC[C@](C)(C(=O)N1CCC(CCN3CCC(c4c[nH]c5ccccc45)CC3)CC1)O2
The Inhibition of the first is lower: 14% for the first, 31% for the second.

First: CC(C)(C)c1ccc(CNC(=O)c2cc(CNC3CCC(N)CC3)ccc2O)cc1 (stereo not given)
Second: O=C(Nc1cccc(-c2cccc(CN3CCCC3)c2)c1)c1ccc(Cl)cc1.O=C(O)C(F)(F)F
The Inhibition of the first is lower: 1% for the first, 50% for the second.

First: CCCCCCCN1CC[C@@H](CCCc2ccnc3ccc(OCCN4CCOCC4)cc23)[C@@H](CC)C1.O=C(O)C(=O)O
Second: Nc1c(Cl)cc(C(O)CNCCCCCCOCCc2ccc(CO)s2)cc1Cl.O=C(O)/C=C/C(=O)O (stereo not given)
The Inhibition of the first is higher: 14% for the first, 1% for the second.
